Assay outcomes from PubChem.
IL-1B inflam inh = blocks inflammasome-driven IL-1 beta release | THP-1 LPS/ATP IL-1B secretion, AlphaLISA, 16 h; hits give low values | activity change, % at 57.5 µM | 360,000 tested, 4.7% active; in the data active = activity change below about -50%; inconclusive = mostly about -30% to -49%; note: % is set by controls: 0 for no effect and ±100 for the full control effect
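Secreted IL-1B measured by AlphaLISA bead assay after 16 h compound exposure of THP-1 cells; compounds (final up to 57.5 uM) added 1 h before LPS (250 ng/mL) and ATP (1.25 mM) stimulation; lower signal means less secretion.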
DT40 TDP1 CPT = growth inhibition of DT40 Tdp1-/-;hTDP1 cells with camptothecin (screen for TDP1 inhibitors); chicken DT40 Tdp1-/-;hTDP1 cells + 20 nM CPT, ATP luminescence, 48 h; Potency, µM (titrated, usually from 46.2 µM), inactives show top-dose activity change, negative = growth inhibition, actives largely listed as inhibitors; 420,000 tested, 12% active; AID 686979; note: potency is the fitted concentration of half-maximal effect; % is set by controls: 0 for no effect and ±100 for the full control effect; nearly all actives have a fitted effect of over 55% in size
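Chicken DT40 Tdp1-/- cells complemented with human TDP1, 400 cells/well, exposed to compounds plus 20 nM camptothecin for at least 48 h at 37 C; viability read as ATP content by CellTiter-Glo luminescence.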
DT40 TDP1 no CPT = qHTS for Inhibitors of human tyrosyl-DNA phosphodiesterase 1 (TDP1): qHTS in cells in absence of CPT; DT40 Tdp1-/- hTDP1 cells, no CPT, ATP luminescence, 48 h; Potency, µM (series often up to 46.2 µM), for inactives: at the top dose activity change, negative = growth inhibition, actives largely listed as inhibitors; 420,000 tested, 15% active; note: potency is the fitted concentration of half-maximal effect; % is set by controls: 0 for no effect and ±100 for the full control effect; nearly all actives have a fitted effect of over 55% in size
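Compound effects on proliferation are scored in DT40 Tdp1-/-;hTDP1 cells in the absence of CPT. ATP levels (CellTiter-Glo luminescence) are recorded after a ≥48 hr, 37 °C incubation.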
TGFb inhibitor = inhibitors of TGF-b signaling. Potency, µM (series often up to 46.1 µM), for inactives: top-dose activity, negative = inhibition, actives largely listed as inhibitors. AID 588855. HepG2 CAGA-GFP TGF-b/SMAD3 reporter, GFP fluorescence, 18 h; TGF-beta stimulated, 500 pg/mL final. 410,000 tested, 1.2% active; note: potency is the fitted concentration of half-maximal effect; % is set by controls: 0 for no effect and ±100 for the full control effect; nearly all actives have a fitted effect of over 65% in size
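Cell-based qHTS in HEPG2 carrying a CAGA-GFP Smad reporter; compounds added before 500 pg/mL final TGF-beta, 18 h incubation at 37 degrees C, GFP fluorescence quantified per cell by imaging cytometry.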
TDP1 block = blocks human tyrosyl-DNA phosphodiesterase 1 | Q9NUW8 | recombinant TDP1, AlphaScreen DNA substrate cleavage | Potency, µM (titrated, usually from 130 µM), for inactives: top-dose activity change, negative = inhibition, usual class: inhibitors | 350,000 tested, 0.28% active; note: potency is the fitted concentration of half-maximal effect; % is set by controls: 0 for no effect and ±100 for the full control effect; nearly all actives have a fitted effect of over 40% in size
Target sequence (Q9NUW8 whole entry, looked up): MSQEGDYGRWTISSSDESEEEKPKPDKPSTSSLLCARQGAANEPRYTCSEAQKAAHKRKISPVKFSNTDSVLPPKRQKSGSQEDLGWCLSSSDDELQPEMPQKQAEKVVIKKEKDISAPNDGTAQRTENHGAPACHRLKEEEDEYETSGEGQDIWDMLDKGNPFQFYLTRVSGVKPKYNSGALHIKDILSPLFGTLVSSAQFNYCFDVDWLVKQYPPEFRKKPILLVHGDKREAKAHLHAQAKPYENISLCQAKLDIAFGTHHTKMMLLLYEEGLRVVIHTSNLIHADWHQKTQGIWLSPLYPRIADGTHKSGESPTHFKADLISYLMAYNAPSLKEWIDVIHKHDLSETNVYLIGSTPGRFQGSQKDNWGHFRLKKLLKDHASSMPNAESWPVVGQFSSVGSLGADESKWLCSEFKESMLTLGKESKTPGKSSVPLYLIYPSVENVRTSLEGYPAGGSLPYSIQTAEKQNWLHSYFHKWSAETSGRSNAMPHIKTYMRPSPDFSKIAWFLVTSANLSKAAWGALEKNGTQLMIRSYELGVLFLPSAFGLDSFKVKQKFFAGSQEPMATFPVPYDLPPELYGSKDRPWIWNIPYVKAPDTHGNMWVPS
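E. coli-derived human Tdp1, 1 nM final. Cpd preinc 15 min RT; substrate 15 nM final, 5 min RT; AS bead mix 10 ug/ml final, 10 min RT. Signal loss = tyrosine-FITC cleavage. No-enzyme wells = max signal.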
HepG2 viability = kills HepG2 cells in TGF-b inhibitor counter-screen. HepG2 CAGA-GFP viability, ATP luminescence, 18 h. Potency, µM (titrated, usually from 46.1 µM), for the others: at the highest dose activity change, negative = cytotoxicity, hits mostly cytotoxic. 410,000 tested, 0.76% active. AID 588856; note: potency is the fitted concentration of half-maximal effect
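CellTiter-Glo luminescence gave cytotoxicity after 18 hours at 37 degrees C. The cells were HepG2 CAGA-GFP in 1% FBS DMEM, stimulated with 500 pg/mL TGF-beta after compound addition. %Activity was normalised to no-cell wells (complete cell-killing) and DMSO (no toxicity), and curves were fitted and classified.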
* = called active by the depositor; i = inactive; ? = inconclusive; . = no result shown; [ ] = remark or other dose. In the library only some 19% were active in any assay of this set; here they are far more common. Unless noted, calls come from the whole dose curve; as a rule, active = well fitted curve in the direction sought with a large enough effect; inconclusive = small, poorly fitted or top-dose-only effect, or another doubt; inactive = no such curve, though single readings can be large; an effect the other way counts as inactive or inconclusive.

SMILES	IL-1B inflam inh	DT40 TDP1 CPT	DT40 TDP1 no CPT	TGFb inhibitor	TDP1 block	HepG2 viability
Cc1ccc(S(=O)(=O)N2CCCN(C(=O)c3cc4ccccc4[nH]3)CC2)cc1	-61*	2%	?	?	9%	-22%
CCCCC(c1nnnn1CC1CCCO1)N1CCN(c2nc3ccccc3s2)CC1 (centres undefined)	-12	23µM*	?	16%	5%	6%
COc1ccc(NC(=O)c2cnn(-c3ccc(C)cc3)c2-n2cccc2)cc1Cl	.	-23%	?	?	0%	-25%
CCC(=C(CC)c1ccc(O)cc1)c1ccc(O)cc1	.	.	.	.	5%[21 µM]	.
O=C(NC(Cc1ccccc1)C(=O)NCCc1ccccn1)c1ccccc1 (centres undefined)	14	-1%	-23%	?	.	-24%
Cc1ccccc1C(=O)n1nc(-c2ccco2)nc1NCc1cccs1	.	13µM*	?	36%	9%	6%
COc1ccccc1-n1cnc2c(c1=O)c1nc3ccccc3nc1n2CCc1ccccc1	-23	21µM*	16µM*	26%	-3%	0%
CN(C)S(=O)(=O)N1CCN(CC(O)COc2ccc3cc(Br)ccc3c2)CC1 (centres undefined)	-3	15µM*	8.2µM*	-32%	7%	-30%
CC(C)c1ccc(NC(=S)NN2C(C)CCCC2C)cc1 (centres undefined)	99	-2%	-16%	?	-3%	-30%
CCOc1ccc(C(=O)NC(=S)N(Cc2ccccc2)Cc2ccccc2)cc1	1	21µM*	?	-19%	12%	-15%
Cc1ccc(S(=O)(=O)N2[C@@H](Cc3ccccc3)CO[C@H]2CC(=O)c2ccccc2)cc1	-6	-23%	-27%	.	.	.
CC1CN(CCCCOc2cccc(Oc3ccccc3)c2)CC(C)O1 (centres undefined)	-67*	?	?	0%	5%	-27%
CCOC(=O)c1[nH]c2ccc(OC)cc2c1NC(=O)CN1CCN(c2ccccn2)CC1	.	.	.	.	-5%	.
CCc1ccc(S(=O)(=O)c2c[nH]c3cc(OC)c(OC)cc3c2=O)cc1	.	-24%	?	1%	-1%	-3%
COc1ccc(NC2CCCN(C(=O)COc3ccc(Cl)cc3C)C2)cc1OC (centres undefined)	i	23µM*	26µM*	-23%	9%	-25%
Cc1cc(C)n(-c2cccc(C(=O)NCC3Cc4cccc(-c5cccnc5)c4O3)c2)n1 (centres undefined)	.	?	15µM*	.	.	.
N#Cc1ccc(Nc2nc(-c3ccccc3)c(C(=O)c3ccccc3)s2)cc1	-52*	18µM*	23µM*	?	.	11µM*
COCCn1c(=O)c(CCc2ccccc2)nc2cnc(Oc3ccccc3)nc21	.	-13%	-19%	.	.	.
Cc1cc(C)n(CC(C)(O)c2ccccc2)n1 (centres undefined)	26	-6%	-16%	-14%	.	1%
O=C(Nc1ccc(C(F)(F)F)cc1)c1cccnc1N1CCOCC1	44	-19%	?	-15%	2%	-4%
CCCCc1nn2c(=O)cc(COC(=O)c3cccc(NC(=O)c4cccc(C)c4)c3)nc2s1	.	9%	0%	0%	4%	1%
Cc1cccc(C)c1NC(=O)CNC(=O)c1cccc(S(=O)(=O)NCc2cccs2)c1	8	-16%	7%	-1%	-2%[56.1 µM]	-4%
C[C@H]1CN([C@@H](C)CO)S(=O)(=O)c2ccc(/C=C/c3ccccc3)cc2O[C@H]1CN(C)C(=O)NC1CCCCC1	-55*	?	18µM*	?	.	-5%
CC1(C)Cc2c(sc3c2c(=N)n(Cc2ccco2)c(=O)n3CC(=O)Nc2ccccc2)CO1	-51*	?	?	-27%	4%	-8%
O=C(Cc1cccs1)Nc1ccccc1F	8	5%	-7%	2%	.	-1%
SMILES	IL-1B inflam inh	DT40 TDP1 CPT	DT40 TDP1 no CPT	TGFb inhibitor	TDP1 block	HepG2 viability
COc1ccccc1-n1c(SCC(=O)Nc2ccccc2F)nc2[nH]ncc2c1=O	-9	13µM*	-22%	5%	0%	-14%
O=C(NCCn1cc(SCc2ccccc2F)c2ccccc21)c1c(F)cccc1F	?	?	23µM*	?	7%	-32%
O=C(C[C@@H]1C/C=C/CC[C@H](Cc2ccc(F)cc2)C(=O)OCCNC1=O)N[C@H](CO)Cc1ccccc1	-6	21µM*	12µM*	7%	0%	-7%
COc1ccc(Cn2ccc3nc(C)c(C(=O)N4CCN(c5ccccc5OC)CC4)cc3c2=O)cc1	.	?	23µM*	1%	10%	-3%
Cc1ccccc1CNC(=O)c1ccc2nc(N3CCOCC3)sc2c1	9	?	?	-14%	.	-26%
COC(=O)c1cc2n(n1)CCN(Cc1ccc(OC)cc1)C2=O	30	-13%	-32%	?	-1%	-30%
